Assay outcomes from PubChem.
FBW7 act: human FBW7 E3 ligase activation, primary screen | Q969H0 | AlphaScreen FBW7–phospho-cyclin E peptide binding, activator screen | normalized activity (activation), % at 26.1 µM | hit rate 0.13% among 650,000; in the data active = normalized activity above about 1.9%;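 note: purified mutant Fbw7 with reduced substrate affinity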
Target sequence (Q969H0 whole entry, looked up): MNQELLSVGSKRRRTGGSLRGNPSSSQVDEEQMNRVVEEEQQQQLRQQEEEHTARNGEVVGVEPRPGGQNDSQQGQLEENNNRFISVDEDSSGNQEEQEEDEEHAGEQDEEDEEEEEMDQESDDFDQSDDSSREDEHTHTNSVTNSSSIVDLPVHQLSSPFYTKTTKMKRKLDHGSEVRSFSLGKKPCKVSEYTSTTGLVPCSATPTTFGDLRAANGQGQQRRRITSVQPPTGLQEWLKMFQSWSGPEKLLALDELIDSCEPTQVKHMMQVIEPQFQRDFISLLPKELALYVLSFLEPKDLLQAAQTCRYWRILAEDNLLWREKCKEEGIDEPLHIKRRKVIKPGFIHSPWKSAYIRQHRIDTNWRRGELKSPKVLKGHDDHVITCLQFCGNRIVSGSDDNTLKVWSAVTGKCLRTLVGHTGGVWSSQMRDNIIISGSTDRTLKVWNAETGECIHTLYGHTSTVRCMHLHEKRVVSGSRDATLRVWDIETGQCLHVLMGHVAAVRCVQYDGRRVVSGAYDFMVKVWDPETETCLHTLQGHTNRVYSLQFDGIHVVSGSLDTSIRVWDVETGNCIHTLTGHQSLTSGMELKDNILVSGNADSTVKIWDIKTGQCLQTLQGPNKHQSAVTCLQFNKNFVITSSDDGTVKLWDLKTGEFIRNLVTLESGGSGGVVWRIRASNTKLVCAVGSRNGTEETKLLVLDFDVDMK
GPR151 activ: human GPR151 activation; AID 1508602; activation, % at 11.2 µM; hit rate 1% among 650,000; PathHunter beta-arrestin GPR151 cells, luminescence; in the data active = activation above about 4.9%;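 note: 0% = median of compound wells and 100% = cells with positive control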
MITF primary: inhibitors of human MITF | AID 1259374 | hit rate 0.91% among 650,000 | inhibition, % at 2.6 µM | O75030 | AlphaScreen MITF homodimerization, bead proximity signal; in the data active = inhibition above about 50%;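 note: 0% = vehicle wells with protein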
TEAD-YAP block: TEAD-YAP interaction inhibition; HEK-TIYL cells, TEAD-Gal4/YAP UAS-luciferase luminescence; hit rate 1.4% among 640,000; inhibition, % at 9.12 µM; in the data active = inhibition above about 32%;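 note: 0% = median of test compound wells and 100% = reference inhibitor wells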
The depositor's hits bear a star. Sampled rows, rich in hits. Any-hit rate of the full collection: about 3.5%.

SMILES	FBW7 act	GPR151 activ	MITF primary	TEAD-YAP block
O=C(N/N=C\c1cc(Br)ccc1F)c1ccc(=O)[nH]n1	0	1	-6	-11
Cc1ccc(F)cc1Nc1ncnc(N)c1[N+](=O)[O-]	2.1*	-1	17	-1
O=C(Nc1ccc2[nH]ncc2c1)c1cc(O[C@H]2CCNC2)ccn1	0	1	11	43*
CCOC(=O)C1=C(C)N=c2s/c(=C/c3ccc(-c4ccccc4C#N)o3)c(=O)n2C1c1cc(OC)c(OC)cc1Br (stereo not given)	0	-1	-7	-4
O=S(=O)(c1ccc(Cl)s1)N1CCCC(c2ccccc2)C1 (stereo not given)	0	1	7	0
Cc1ccsc1/C=N\NC(=O)c1n[nH]c2c1CCCC2	0	-9	13	82*
O=C(N/N=C/c1ccc(Sc2cccs2)s1)c1ccncc1	0	0	6	4
CCCC(=O)NC(c1ccc(SC)cc1)c1ccc2cccnc2c1O (stereo not given)	-1	-1	15	82*
Cn1c2ccccc2c(=O)c2ccccc21	0	0	-6	-38
O=C(C1CC12CCN(Cc1ccc3c(c1)OCO3)CC2)N1CCN(Cc2ccccn2)CC1 (stereo not given)	0	1	10	5
Nc1nonc1C(=O)NCCNCc1ccccc1Cl	0	-1	6	-7
COc1cccc(OCCN2CCOCC2)c1	0	0	4	-6
CNC(=O)/C(=C/c1ccco1)NC(=O)c1ccc(C)cc1	0	1	2	12
CCc1ccccc1Nc1nc(N)nc(Cn2nnc(-c3ccccc3)n2)n1	0	0	12	39*
COc1ccc(/C=C2\Oc3c(ccc(O)c3CN3CCCC3)C2=O)cc1	0	0	15	2
Cc1cc(NC(=O)CSc2nc3ccccc3c(=O)n2CCCN2CCC(C)CC2)n[nH]1	0	-1	0	85*
Cc1nc2sccn2c1C(=O)Nc1cccc(Oc2ccccc2)c1	0	-1	10	-4
NC(=O)c1c(NC(=O)c2cc3ccccc3o2)sc2c1CCCCC2	0	0	-4	42*
COc1ccc([C@@H]2CCN(C(=O)Cc3c(F)cccc3Cl)C[C@H]2O)cc1	0	1	12	11
Cc1ccc2[nH]c(=O)c(CN(CC3COCCO3)C(=O)Nc3ccccc3Cl)cc2c1 (stereo not given)	0	-1	3	37*
Nc1cccc(-c2nc(Nc3ccc(N4CCOCC4)cc3)c3[nH]cnc3n2)c1	0	-2	-12	60*
O=C(Nc1ccc(O)cc1C(=O)O)c1cccc([N+](=O)[O-])c1	-1	-6	53*	0
Nc1nc(Nc2ccc(N3CCOCC3)cc2)cc(Nc2cnccn2)n1	0	-1	-23	61*
COc1cccc(C(=O)Nc2ccc(N3CCN(C(=O)C(C)C)CC3)cc2)c1	0	1	-7	46*
Cc1ccc(C(=O)/C=C/Nc2cccc(O)c2)cc1	0	0	-2	92*
SMILES	FBW7 act	GPR151 activ	MITF primary	TEAD-YAP block
NC(=O)c1c(NC(=O)c2cccc(Br)c2)sc2c1CCCC2	0	1	-20	47*
NC(=O)c1ccccc1Nc1cc(NC(=O)C2CCc3ccccc32)ncc1C(F)(F)F (stereo not given)	0	1	16	75*
CCCc1ccc(C(=O)Oc2ccc(-c3ccc(CCC)cn3)cc2)cc1	0	-1	12	23
COc1ccc(-c2nc(Nc3ccc(C)cc3)sc2C)cc1	0	-1	4	-20
OCC1CCCN1c1nc(Nc2ccc3c(c2)OCO3)c2ncn(-c3ccsc3)c2n1 (stereo not given)	0	-2	22	34*
O=C(Nc1ccc(Oc2ccc3c(c2)C(=O)N(CC2CCCO2)C3=O)cc1)C1CC1 (stereo not given)	0	1	0	6
O=C(Cn1nnc(-c2ccc(S(=O)(=O)N3CCCC3)cc2)n1)NCc1ccco1	0	1	3	42*
CCOc1ccc(S(=O)(=O)Nc2cc(OC)c(Cl)cc2OC)cc1	0	0	5	63*
Cc1oc2cc(OS(C)(=O)=O)ccc2c(=O)c1-c1ccc(Br)cc1	0	3	1	34*
CC(=O)c1ccc(C(=O)Nc2nc3c(s2)CCCC3)cc1	0	-1	4	65*
Cc1ccc2[nH]c3nc(N/N=C/c4ccc(O)c(O)c4)nnc3c2c1	-1	-1	87*	-4
O=C(NCCc1ccccc1)c1ccc(OC2CCN(C(=O)c3cnsn3)CC2)cc1	0	0	9	0
Nc1ccc(N2CCCCC2)cc1N1CCCCC1	-1	0	39	72*
COCC(C)n1c(C)cc(C(=O)COC(=O)c2cccc(C)c2C)c1C (stereo not given)	0	0	7	46*
Cc1ccc(-n2cc(-c3ccccc3)c3c(NCCc4ccc(S(N)(=O)=O)cc4)ncnc32)cc1	0	1	6	8
O=C(N/N=C/c1ccccn1)c1cccc2ccccc12	0	-1	4	-29
Cc1ccc2c(NC(=O)c3ccccc3F)noc2n1	0	-2	-8	-10
CN(C)c1ccc(-c2ccc(OC3CCNCC3)cc2)cn1	0	-2	10	57*
COc1ccc(-c2nc(NCCc3ccc(O)cc3)c3ncn(C(C)C)c3n2)cn1	0	-1	5	65*
O=C1c2cc(Br)c([N+](=O)[O-])cc2C(=O)N1c1cccc(Cl)c1	0	1	0	-7
CCOc1ccccc1N1C(=O)NC2CC1(C)Oc1ccc(Br)cc12 (stereo not given)	3.3*	0	-21	-2
O=c1c2ccccc2cnn1-c1nc2ccccc2s1	0	-1	27	90*
CS(=O)(=O)c1cc(-c2ccnc(Nc3ccc(-n4cnc(-c5ccccn5)n4)cc3)n2)cc(N2CCOCC2)c1	0	-2	-16	89*
COc1ccccc1NC(=O)c1ccccc1NC(=O)c1cc(OC)c(OC)c(OC)c1	0	1	4	55*
O=C(c1ccc(CNc2c(N3CCCC3)c(=O)c2=O)cc1)N1CCc2ccccc21	0	2	2	9
SMILES	FBW7 act	GPR151 activ	MITF primary	TEAD-YAP block
Oc1ccc(CCNc2nc(Nc3ccc(-n4ccnc4)cc3)nc3c2ncn3-c2ccsc2)cc1	0	0	6	62*
CN(Cc1ccc(OCC(O)CN2CCc3ccccc3C2)cc1)Cc1cccnc1 (stereo not given)	0	0	-12	1
O=C(CNCCN1CCOCC1)Nc1ccc(C(=O)N2CCCCC2)cc1	0	2	20	-7
O=C(c1cc2nc(-c3ccccc3)cc(C(F)(F)F)n2n1)N1CCN(Cc2ccccc2)CC1	0	1	8	1
O/C(=C\c1ccc2ccccc2n1)c1ccc(O)cc1O	0	-2	-2	75*
O=C(Nc1c2c(nn1-c1ccc(F)cc1)CSC2)c1ccc(Br)o1	0	2	6	11
CC(=O)NC(c1ccc(Cl)cc1Cl)c1cc([N+](=O)[O-])c2cccnc2c1O (stereo not given)	-2	1	58*	31
Cc1ccc(C)c(OCCCCN2CCNCC2)c1	0	0	-10	-9
Cc1ccc(NS(=O)(=O)c2cn(C)c(=O)n(C)c2=O)cc1C	0	2	-5	-3
CCOC(=O)C1=C(C)NC(=O)NC1c1ccc(-c2ccccc2)cc1 (stereo not given)	0	5	-1	40*
O=[N+]([O-])c1ccc(Cl)c(S(=O)(=O)N2CCN(Cc3ccccc3)CC2)c1	0	1	13	7
CN(C)C(=O)COc1cccc(Nc2ccc(-c3ccc(C=O)cc3)cn2)c1	0	1	11	-6
